# About 3,200 (25%) of roughly 13,000 compounds showed an effect of 50% or more. The list shows a part of the results.
# Tested on: P. falciparum stage V gametocytes
# Parameters: BacTiter-Glo ATP luminescence viability of purified stage V gametocytes in 384-well plates, per cent inhibition versus DMSO
# Settings: 48 h, 5 µM; inhibitor
row,Structure (SMILES),% Inhibition
1,CC(Sc1nc2sccc2c(=O)n1C)C(=O)Nc1ccc2c(c1)OCO2 (stereo not drawn) [TCMDC-125026],100.7%
2,CNC(=O)c1ccccc1Nc1nc(Nc2ccc(N3CCOCC3)cc2)ncc1Cl [TCMDC-134144],-63.52%
3,CCc1ccc(Cc2cnc3nc(N)nc(N)c3c2C)cc1CC [TCMDC-138054],77.27%
4,O=C(NCCN1CCC(NC(=O)c2ccc(-c3ccccn3)s2)CC1)c1ccc(Cl)c(Cl)c1 [TCMDC-141947],-22.55%
5,CC(C)c1cn2c3c(cc(C(=O)N[C@@H](Cc4ccccc4)[C@H](O)CNC4CCOCC4)cc13)N(C)S(=O)(=O)CC2 [TCMDC-135535],2.441%
6,CC(C)(C)Nc1cc(C(=O)N[C@@H](Cc2ccccc2)[C@H](O)CNC2CCOCC2)cc(N2CCCCS2(=O)=O)c1 [TCMDC-135686],8.531%
7,O=C(NCc1ccccc1)NC(CCCN1CCC(Oc2cccc(Cl)c2)CC1)c1ccc(Cl)c(Cl)c1 (stereo not drawn) [TCMDC-141903],-17.97%
8,CN1CCC(c2c[nH]c3ccc(NC(=O)Nc4ccc(-c5ccncc5)cc4Cl)cc23)CC1 [TCMDC-139180],-1.977%
9,Cc1[nH]c(C)c(-c2ccc(Cl)cc2)c(=O)c1I [TCMDC-137424],41.94%
10,CCCOc1ccc(OCCCON2C(N)=NC(N)=NC2(C)C)cc1 [TCMDC-131737],9.517%
11,O=C(/C=C/c1ccc(Cl)c(Cl)c1)NC1CCN(Cc2cccc(O)c2)CC1 [TCMDC-141738],-9.136%
12,CCC(C)CNC(=O)CN1CN(c2ccccc2)C2(CCN(C(=O)c3ccc(Br)cc3)CC2)C1=O (stereo not drawn) [TCMDC-125167],-9.167%
13,CCOc1ccc(C=CC(=O)Nc2ccc3nc(N4CCN(C)CC4)cc(C)c3c2)cc1OC [TCMDC-125866],-25.94%
14,O=C(c1ccco1)N1CCN(c2ccc([N+](=O)[O-])c(NC3CC3)c2)CC1 [TCMDC-125397],97.95%
15,CCNc1cc(C(=O)N[C@@H](Cc2ccccc2)[C@H](O)CNC(C)CCCC(C)C)cc(N2CCCS2(=O)=O)c1 (stereo partly drawn) [TCMDC-138825],1.46%
16,CCN(C(=O)NC)C1c2cc(C#N)ccc2OC(C)(C)C1O (stereo not drawn) [TCMDC-131556],13.93%
17,COc1cc2c(cc1S(=O)(=O)c1ccc(COc3ccc(C(F)(F)F)cc3)cc1)CNCC2 [TCMDC-134479],-1.894%
18,O=C(NCC1CC1)C1CCN(C(c2ccccc2)c2ccc(Cl)c(Cl)c2)CC1 (stereo not drawn) [TCMDC-135515],70.5%
19,CCN(CC(C)O)C(=O)c1ccc(-c2ccc(-c3nc4cccc(C)c4[nH]3)cc2)cc1 (stereo not drawn) [TCMDC-132503],-12.34%
20,Cc1sc(N2CCN(C)CC2)nc1C(=O)Nc1ccc(F)cc1C(F)(F)F [TCMDC-134302],-2.511%
21,OC(CNC12CC3CC(CC(C3)C1)C2)c1cccc(C(F)(F)F)c1 (stereo not drawn) [TCMDC-131509],-56.01%

row,Structure (SMILES),% Inhibition
1,CC(Oc1cccc(Cl)c1)C(=O)N1CCc2ccccc21 (stereo not drawn) [TCMDC-123685],-22.19%
2,N#Cc1ccc(CCNc2nccc(-c3cccc(CN4CCNCC4)c3)n2)cc1 [TCMDC-134845],38.8%
3,O=S(=O)(Nc1cccc(CCN2CCC(N3CCCCC3)CC2)c1)c1ccccc1C(F)(F)F [TCMDC-134070],2.875%
4,Cc1c(-c2cccc(NC(=O)C(C)(C)Oc3ccc(Cl)cc3)c2)nc2ncccn12 [TCMDC-124460],51.92%
5,Cc1ccc(NC(=O)c2ccc(CN3CCCN(Cc4cccc(O)c4)CC3)cc2)cc1F [TCMDC-136395],3.853%
6,CN(C)CCOc1cc(NC(=O)Nc2ccc(-c3ccccc3)cc2)ccc1I [TCMDC-139150],-45.78%
7,Clc1cc(Cl)c2cc(CN[C@H]3CCC[C@@H]3CNc3nc4ccccc4[nH]3)[nH]c2c1 [TCMDC-139878],63.13%
8,Cc1cc(N2CCC(NS(=O)(=O)c3ccc(F)cc3)CC2)nc(Nc2cccc(C#N)c2)n1 [TCMDC-134214],18.32%
9,COc1ccc(CNC2CCN(C)CC2)cc1-c1ccc(S(=O)(=O)NCc2ccccc2)s1 [TCMDC-132253],85.45%
10,COc1ccc2nc(-c3ccc(F)cc3)cc([C@@H](O)[C@@H]3C[C@@H]4CCN3CC4C=NO)c2c1 (stereo partly drawn) [TCMDC-141395],28.31%
11,N=C(N)NCCN(Cc1ccccc1)c1ccc(Cl)cc1 [TCMDC-131838],72.85%
12,O=C(Nc1cccc(CN2CCN(Cc3ccc(O)cc3)CC2)c1)c1cc2ccccc2s1 [TCMDC-134624],6.138%
13,COc1ccccc1Cc1nc2ccccc2nc1SCC(=O)Nc1cccc(C(F)(F)F)c1 [TCMDC-123879],0.3581%
14,COc1ccc(S(=O)(=O)NC2CCN(c3ccc(C(F)(F)F)cc3NC(=O)OCC(C)C)CC2)cc1 [TCMDC-134275],14.87%
15,CCOC(=O)c1ccc(NC(=O)Nc2ccc(-c3ccc(-c4nc5cccc(C)c5[nH]4)s3)cc2)cc1 [TCMDC-133259],-10.61%
16,O=C(NCc1ccccc1)Nc1ccc(-c2ccc(-c3nc4ccc(C(F)(F)F)cc4[nH]3)cc2)cc1 [TCMDC-133157],-8.983%
17,Cc1c(C)n(Cc2ccccc2)c2ncnc(OC3CCN(CC(=O)NCC4CC4)CC3)c12 [TCMDC-125326],-12.47%
18,Cn1cncc1C(=O)Nc1cccc(-c2ccc(-c3nc4ccccc4[nH]3)cc2)c1 [TCMDC-137060],87.09%
19,O=C(C=Cc1ccc(Cl)c(Cl)c1)NCCCCCN1CCCC(CCCNS(=O)(=O)c2cccc3cccnc23)C1 (stereo not drawn) [TCMDC-139594],96.79%
20,CC[C@H]1CN(C/C=C/c2ccc(OC)cc2)CC[C@H]1CCCc1ccnc2ccc(O)cc12 [TCMDC-140258],-1.76%
21,O=C(/C=C/c1ccc(Cl)cc1)NCCCCCN1CCCN(C(=O)Nc2ccc(Cl)c(C(F)(F)F)c2)CC1 [TCMDC-136100],-19.2%
